We go through 50 compounds from PubChem BioAssay AID504690 (Sanford-Burnham Center for Chemical Genomics, 2011).

In all, about 350,000 compounds went through this assay and about 2,700 (0.77%) were called active. The entries come from a sample that favours actives as a whole. A number with no mark means an inactive call.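 Rule for the calls: active = inhibition reaching at least a set limit at 20 µM in the primary screen (cut at about 59% in these data); inactive = the rest.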

In general, inhibition refers to the relative decrease from the control value, in per cent.

The test system of the experiment is glucose-6-phosphate dehydrogenase-6-phosphogluconolactonase (Plasmodium falciparum 3D7). As to the kind of experiment: inhibition of malaria parasite G6PD (PfGluPho) – biochemical, fluorescence intensity, uHTS, primary screen (AID 504690).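 Note: 0% = DMSO wells with substrate and 100% = DMSO wells lacking glucose-6-phosphate.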 The conditions noted are these: PfGluPho enzyme, NADPH resazurin-diaphorase fluorescence; at 20 µM; hits give high values. On the technique in general: Alamar Blue is a resazurin reagent that responds to reducing activity.
As for `CCC[C@H]1CCCC/C=C\CCCC(=O)OCCN1C(=O)OC(C)(C)C`, the inhibition was -3.27%.
Next, `CC(=O)Nc1ccc2c3c(ccc([N+](=O)[O-])c13)CC2`: 1.79%.
Next, `Cc1cccc(N2C(=O)N3[C@H](c4ccc(F)cc4)[C@@H]4C(=O)N(C5CCCCC5)C(=O)[C@@H]4[C@]3(Cc3ccccc3)C2=O)c1`: -21.6%; `Cc1ccc2nc(-c3cccc(Br)c3)cc(C(=O)Nn3cnnc3)c2c1`: 59.4% (active); `CCC1=NN(C(=O)Cc2ccc([N+](=O)[O-])cc2)C(O)(c2ccc(Br)cc2)C1` (stereo not given): -3.74%.
Turning to `COc1c(O)ccc2c1CN1CCc3cc4c(cc3C1C2)OCO4` (stereo not given), the inhibition is 75.1% (active).
For `O=C(NCCOc1ccccc1)c1ccccc1F`, the inhibition was -13.3%.
Next, `Cc1cccc(N2CCC(NCc3c(C(=O)N4CCCCC4)nc4c(C)cccn34)CC2)c1`: -3.68%; `O=C(Oc1c(-c2ccco2)oc2ccccc2c1=O)c1cccnc1`: -16.3%.
In the case of `CCC(=C/c1sc2ccc3ccccc3c2[n+]1C)/C=C1\Sc2ccc3ccccc3c2N1C` it was 113% (active).
Take `COc1cccc(N2CCN(c3ccc4nnc(CCC(=O)N5CCN(C)CC5)n4n3)CC2)c1`: the inhibition was 6.62%.
Take `O=C(c1ccc(Br)o1)N(c1ccccn1)C1CCCCC1`: the inhibition is -15.9%.
`O=C(NC1CCCC1)C(c1ccc(N2CCOCC2)cc1)N(C(=O)c1ccco1)c1ccccc1F` (stereo not given): the inhibition was 1.31%.
Next, `O=C(N/N=C\c1cccnc1)c1cc(-c2ccccc2)nc2c(Cl)cccc12`: 8.75%; `COc1ccc(S(=O)(=O)NCc2cccnc2)cc1NC(=O)c1ccc(C)cc1`: -3.1%; `Cc1ccc(-c2cc(N)on2)cc1`: 8.69%.
Next, `COc1cc2c(cc1OC)C(C(=O)NCc1ccco1)C1c3ccccc3CCN1C2=O` (stereo not given): 0.17%; `O=C(CSc1nnc(SCc2ccc(Cl)cc2)s1)N/N=C/c1ccccc1Cl`: 75.1% (active).
In the case of `Cc1cc(C(C)(C)C)cc(C)c1N` it was 12.1%; in that of `COc1ccc(-n2cnc3cc(NCc4ccco4)ccc32)cc1`, 23.7%.
On to `COc1ccc(CC(=O)NCC(=O)N/N=C/c2cc(Br)ccc2OC)cc1`, for which the inhibition is 99.2% (active).
On to `CC(C)C(=O)Nc1ccc2c3c(cccc13)CC2`, for which the inhibition was -13.6%.
In the case of `Cc1ccc(CSc2ccc(S(=O)(=O)N3CCCCC3)cn2)cc1`, the inhibition is 10.9%.
In the case of `O=c1c2ccccc2nnn1CSc1nc2sc3c(c2c(=O)n1CC1CCCO1)CCC3` (stereo not given) it was 13.2%.
Next, `C=CCc1cccc(/C=N/NC(=O)COc2ccc(-n3cnnn3)cc2)c1O`: -10.4%.
Next, `NC(=O)CN1CCCC1c1ccc2c(c1)OCCO2` (stereo not given): 7.24%; `COC(=O)c1sc(=S)n(-c2ccccc2)c1N`: 65.1% (active); `CC1CCCCC1NC(=O)CCS(=O)(=O)c1ccc2c(c1)NC(=O)CO2` (stereo not given): 4.88%.
As to `Cc1ccc(C=O)c([B-](F)(F)F)c1`, the inhibition was -13.1%.
Take `COC(=O)CCCC1=CC2=CC(=O)C(C)(OC(=O)c3cccs3)C(=O)C2=CN1CC(C)C` (stereo not given): the inhibition was 61.6% (active).
For the compound `O=C(c1cccnc1)N1CCN(S(=O)(=O)c2cccs2)CC1`, the inhibition is -17.9%.
Next, `CCOC(=O)N1CCN(Cc2nc(Cc3cccc(C(F)(F)F)c3)no2)CC1`: -8.4%; `CCOc1ccc(/C(O)=C2\C(=O)C(=O)N(c3ccc(OC)cc3)C2c2ccccc2[N+](=O)[O-])cc1` (stereo not given): -3.26%.
In the case of `CCCCNC(=O)c1ccccc1NC(=O)C1=C(C)OCCS1` it was -13.5%.
In the case of `Cn1c(-c2sccc2OCc2cccc(C(F)(F)F)c2)n[nH]c1=S` it was 65.3% (active); in that of `COCCNC(=O)CSc1nc(N)c(NC(=O)c2ccco2)c(=O)[nH]1`, 3.96%; in that of `COC(=O)c1sc(N2CCN(Cc3ccccc3)CC2)nc1N`, -11.2%.
In the case of `Cc1cc(-c2n[nH]c(=S)n2/N=C/C(Br)=C/c2ccccc2)n[nH]1`, the inhibition was 23.4%.
In the case of `O=C(CN1CCN(c2ccc(O)cc2)CC1)Nc1cc(S(=O)(=O)N2CCOCC2)ccc1Cl` it was 73.8% (active).
As for `CCOC(=O)N1CCN(C(=O)c2ccc3c(=O)n(CCc4ccc(OC)c(OC)c4)c(=O)[nH]c3c2)CC1`, the inhibition was 0.32%.
On to `Cc1ccc(/C=C/C(=O)Nc2cc(S(=O)(=O)N3CCCCCC3)ccc2OCC(F)(F)F)o1`, for which the inhibition was 35.9%.
Next, `CC1(c2ccccc2)NC(=O)N(CC(=O)N2CC(=O)Nc3ccccc32)C1=O` (stereo not given): 4.26%.
For `C=CCOc1ccc(C(=O)Nc2ccccc2C(=O)N2CCCC2)cc1`, the inhibition is 15.3%.
In the case of `CN1C2CCC1CC(NC(=O)c1ccc([N+](=O)[O-])cc1)C2` (stereo not given) it was -5.81%.
In the case of `Cc1ccc(SC(C)C(=O)NCc2ccc(F)cc2)cc1` (stereo not given) it was 0.13%.
Next, `COc1cccc(-n2c(=S)sc3c(=O)n(-c4ccccc4C)c(SCC(=O)O)nc32)c1`: -2.42%; `COc1cccc(NC(=O)NCc2ccc(F)cc2)c1`: 75.8% (active); `O=C1/C(=C\Nc2ccccc2)CCN1c1ncccn1`: 10.9%.
For `Cc1ccccc1OCC(=O)Nc1nnc(S(=O)(=O)N2CCCC2)s1`, the inhibition is -10.3%.
Next, `O=C(O)C(=Cc1ccc([N+](=O)[O-])cc1)CCc1ccccc1`: -27.5%.
